# Laboratory results: PubChem BioAssay (EPA / NIEHS)
# Records with an inconclusive call do not appear. Activity calls are given as the source filed them. Rule for the calls, unless noted: active = hit-call score of the fitted dose curve at least 0.9, where 1 is the maximum; inconclusive = response in the unintended direction; inactive = score below 0.9.
# Experiments:
# [1] = molecular target: Retinoic acid receptor RXR-alpha (Homo sapiens) (UniProt P19793); assay: OT_NURR1_NURR1RXRa_1440: Odyssey Thera (OT) 24-hour HEK293T Protein Complementation Assay for Nurr1/retinoid X receptor (RXR) (AID 2283386)
# Summary of the method: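 Fluorescence PCA read-out; HEK293T; 24 h post-dose; bait/prey fused to reporter fragments; gain-of-signal fit vs DMSO negative control.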
# [2] = molecular target: Peroxisome proliferator-activated receptor gamma (Homo sapiens) (UniProt P37231); assay: OT_PPARg_PPARgSRC1_0480: Odyssey Thera (OT) 8-hour Protein-Complementation Assay for Peroxisome Proliferator-activated Receptor Gamma / SRC-1 Co-activator (AID 2283387);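 note: nuclear to cytoplasmic split Venus YFP fluorescence ratio reporting PPARg SRC-1 interaction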
# Summary of the method: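 Split-YFP (IFP1/IFP2) PPARg/SRC-1 reporter, HEK293T, 37 °C, 5% CO2; 8 h compound; formaldehyde fix + Draq5; high-content imaging, N/C ratio, ≥350 cells/image, positive direction vs DMSO.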
# [3] = molecular target: Peroxisome proliferator-activated receptor gamma (Homo sapiens) (UniProt P37231); assay: OT_PPARg_PPARgSRC1_1440: Odyssey Thera (OT) 24-hour Protein-Complementation Assay for Peroxisome Proliferator-activated Receptor Gamma/ SRC-1 Co-activator (AID 2283388);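 note: nuclear to cytoplasmic ratio of reconstituted Venus YFP fluorescence in fixed imaged cells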
# Summary of the method: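 Protein-fragment complementation between PPARg and coactivator SRC-1 was measured by fluorescence imaging in transiently transfected HEK293T cells after 24 h treatment. Signal was quantified as N/C ratio in the 488 nm channel, with DMSO as negative control.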
# [4] = CEETOX_H295R_11DCORT: CeeTox H295R High-throughput Steroidogenesis Assay for 11-Deoxycortisol (11DCORT) (AID 2283432; active = hit-call score of the fitted dose curve at least 0.9, where 1 is the maximum; inactive = score below 0.9;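 note: human adrenal H295R cells prestimulated with 10 µM forskolin for 48 h; 11-deoxycortisol secreted into the medium measured by LC-MS/MS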); conditions: actives raise or lower the signal
# Summary of the method: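 Steroidogenesis in human H295R cells: 48 h chemical exposure after forskolin priming, 11-deoxycortisol measured by LC-MS/MS.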
# [5] = CEETOX_H295R_OHPREG: CeeTox H295R High-throughput Steroidogenesis Assay for OH-Pregnenolone (OHPREG) (AID 2283434; active = hit-call score of the fitted dose curve at least 0.9, where 1 is the maximum; inactive = score below 0.9); conditions: actives raise or lower the signal
# Summary of the method: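 Readout: HPLC-MS/MS of 17alpha-hydroxypregnenolone in medium after 48 h chemical exposure of H295R cells pretreated with forskolin. Values fitted bidirectionally relative to DMSO; chemicals reducing viability to 20–70% were retested after 10-fold dilution.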
# Sequence of Retinoic acid receptor RXR-alpha (Homo sapiens) (P19793 whole entry, looked up, the tested form may be a part): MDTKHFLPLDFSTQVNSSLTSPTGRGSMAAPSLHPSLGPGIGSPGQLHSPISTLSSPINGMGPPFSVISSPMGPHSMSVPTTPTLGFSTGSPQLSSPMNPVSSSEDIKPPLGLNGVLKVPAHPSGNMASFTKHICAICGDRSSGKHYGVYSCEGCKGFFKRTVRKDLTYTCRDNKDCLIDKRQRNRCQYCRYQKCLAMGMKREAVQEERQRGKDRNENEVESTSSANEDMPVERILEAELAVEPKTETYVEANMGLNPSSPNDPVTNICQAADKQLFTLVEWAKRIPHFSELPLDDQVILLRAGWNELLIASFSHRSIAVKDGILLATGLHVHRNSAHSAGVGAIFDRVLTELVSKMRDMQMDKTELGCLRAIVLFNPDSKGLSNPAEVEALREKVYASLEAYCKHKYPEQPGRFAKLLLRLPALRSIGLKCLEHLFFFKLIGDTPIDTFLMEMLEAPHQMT
# Sequence of Peroxisome proliferator-activated receptor gamma (Homo sapiens) (P37231 whole entry, looked up, the tested form may be a part): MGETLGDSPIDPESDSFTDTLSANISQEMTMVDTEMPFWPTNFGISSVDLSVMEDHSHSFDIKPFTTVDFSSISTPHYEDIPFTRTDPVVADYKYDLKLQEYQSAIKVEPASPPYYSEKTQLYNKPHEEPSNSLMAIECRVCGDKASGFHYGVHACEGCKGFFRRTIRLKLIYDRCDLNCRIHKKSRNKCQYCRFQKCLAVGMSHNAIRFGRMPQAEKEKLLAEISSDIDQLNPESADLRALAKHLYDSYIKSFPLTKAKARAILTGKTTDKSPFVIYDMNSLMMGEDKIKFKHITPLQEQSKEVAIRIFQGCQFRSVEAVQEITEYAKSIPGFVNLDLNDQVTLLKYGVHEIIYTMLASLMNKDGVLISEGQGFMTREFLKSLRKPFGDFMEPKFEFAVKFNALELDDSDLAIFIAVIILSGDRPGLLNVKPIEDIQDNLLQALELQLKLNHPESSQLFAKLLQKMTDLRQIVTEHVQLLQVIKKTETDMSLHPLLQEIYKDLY
smiles,measurement,setting,value
COC(=O)c1ccc(C)cc1C1=NC(C)(C(C)C)C(=O)N1 (configuration not stated) (tested in a mixture with another compound),outcome,[1],inactive
same,outcome,[2],inactive
CCCCCCCCC=CCCCCCCCC1=NCCN1CCO,outcome,[2],inactive
same,outcome,[3],inactive
C[C@H]1O[C@@H](O[C@H]2[C@@H](O)C[C@H](O[C@H]3[C@@H](O)C[C@H](O[C@H]4CC[C@@]5(C)[C@H](CC[C@@H]6[C@@H]5C[C@@H](O)[C@]5(C)[C@@H](C7=CC(=O)OC7)CC[C@]65O)C4)O[C@@H]3C)O[C@@H]2C)C[C@H](O)[C@@H]1O,outcome,[2],inactive
same,outcome,[3],inactive
CN1CCOCC1,outcome,[1],inactive
same,outcome,[2],inactive
CC(C)CCCCCCCCCCCCCCC(=O)O,outcome,[2],inactive
same,outcome,[3],inactive
CCCCCCC(C)(C)S,outcome,[1],inactive
same,outcome,[2],inactive
same,outcome,[3],inactive
OCC#CCO,outcome,[1],inactive
same,outcome,[2],inactive
C=Cc1ccc(C)cc1,outcome,[1],inactive
same,outcome,[2],inactive
same,outcome,[3],inactive
COc1ccccc1N=Nc1c(S(=O)(=O)O)cc2cc(S(=O)(=O)O)cc(NC(C)=O)c2c1O,outcome,[1],inactive
same,outcome,[2],inactive
same,outcome,[3],inactive
CCCCCCCC/C=C\CCCCCCCC(=O)OCC,outcome,[2],inactive
same,outcome,[3],inactive
CCCCCC(=O)CC,outcome,[1],inactive
same,outcome,[2],inactive
same,outcome,[3],inactive
COCCc1ccc(OCC(O)CNC(C)C)cc1 (configuration not stated),AC50,[4],28.6 µM (active)
same,outcome,[5],inactive
C=C(C)[C@@H]1CC=C(C)C(=O)C1,outcome,[1],inactive
same,outcome,[3],inactive
CCC(=O)O[C@@H]1C[C@H]2CC[C@]1(C)C2(C)C,outcome,[1],inactive
same,outcome,[2],inactive
CC(CN=Cc1ccccc1O)N=Cc1ccccc1O (configuration not stated),outcome,[2],inactive
same,outcome,[3],inactive
same,AC50,[4],3.89 µM (active)
same,outcome,[5],inactive
Nc1ccc2cc(S(=O)(=O)O)cc(O)c2c1N=Nc1ccccc1C(F)(F)F,outcome,[2],inactive
